# Source: publication PMC8769072, “Proteome‐scale mapping of binding sites in the unstructured regions of the human proteome” (Molecular Systems Biology, 2022)
# B1: ERVK-21, P62683 (peptide)
# chain: GDTEAWQFPVMLEPMP
# B2: ERVK-9, P63128 (peptide)
# chain: LNPTAPPSRQGSELHE
# B3: ERVK-6, Q7LDI9 (peptide)
# chain: LPQYNNAPPPQAAVQQ
# Experiments:
# [1] = target: TLN1 309-401, Q9Y490
# [2] = target: TSG101 1-145, Q99816
# [3] = target: YAP1 169-207, P46937
# Chain of YAP1 169-207, P46937 (P46937 169-207): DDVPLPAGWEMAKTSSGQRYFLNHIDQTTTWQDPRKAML
# Chain of TLN1 309-401, Q9Y490 (Q9Y490 309-401): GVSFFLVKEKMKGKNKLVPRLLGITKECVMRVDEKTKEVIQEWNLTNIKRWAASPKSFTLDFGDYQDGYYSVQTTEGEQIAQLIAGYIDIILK
# Chain of TSG101 1-145, Q99816 (Q99816 1-145): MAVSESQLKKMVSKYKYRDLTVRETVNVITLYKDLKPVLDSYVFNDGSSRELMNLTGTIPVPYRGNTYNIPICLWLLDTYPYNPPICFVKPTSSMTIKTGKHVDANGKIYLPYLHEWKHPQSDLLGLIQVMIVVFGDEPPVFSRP
binder,measurement,setting,value
B1,selected by phage display,[1],confidence 2 (active)
B2,selected by phage display,[2],confidence 2 (active)
B3,selected by phage display,[3],confidence 2 (active)
